According to ChEMBL document CHEMBL3988442, “University of Dundee, Small-Polar-MMV Screening Library” (2021):

Biological target: AMP-activated protein kinase, AMPK (Homo sapiens) (UniProt P54646+O43741+P54619+Q9UGJ0+Q9Y478+Q13131+Q9UGI9)
Assay: AMP-dependent Kinase enzyme assay. An in vitro enzyme assay that detects ADP turnover that is directly proportional to AMPK activity. This uses naive AMPK that is activated during the assay with MK-8722
Assay type: functional
Design: scale not given: direction of the effect not stated beside the values
Conditions: 30 µM

SMILES	Percent Effect
CC(N)C(=O)N1CCC(Oc2cccc(C(F)(F)F)c2)CC1 (centres undefined)	-2.71%
CCn1nc(C)c(CCN2CC3(CCOC3)CCC2=O)c1C (centres undefined)	-1.79%
c1cc(CNCc2ccc(-n3cncn3)nc2)cc(OC2CCCC2)c1	9.46%
CCOC(=O)c1n[nH]cc1CN1CCOC(Cc2ccc(OC)cc2)C1 (centres undefined)	2.27%
CC(=O)Nc1ccc(Oc2cc(C)nc(C3CCNCC3)c2)cc1	0.11%
Cn1cc(S(=O)(=O)N(CC(F)(F)F)C2CC2)cc1C(N)=O	1.54%
COCc1cccc(NCc2cccnc2)c1	0.23%
CNS(=O)(=O)c1c(C)sc2ccccc12	7.5%
Cc1cnc(Nc2cccc(C3CCCN3Cc3cn(C)nc3C)n2)s1 (centres undefined)	21.4%
N[C@H]1CN(S(=O)(=O)Cc2ccccc2)C[C@@H]1C1CC1	-5.29%
CCn1nc(C)cc1C(=O)OCC1CC(=O)N(Cc2ccccc2)C1 (centres undefined)	38.6%
COc1cc(COCC2CCN(Cc3cccnc3)CC2)cc(OC)c1	1.38%
O=C1CN(C(=O)c2cc3ccc(Br)cc3[nH]2)CCN1	91%
Cn1nccc1-c1cncc(C2CCCN(S(C)(=O)=O)C2)n1 (centres undefined)	22.7%
O=C(O)C1(O)CCN(c2ccc3cccc(Cl)c3n2)CC1	13.6%
Cc1ncn(CCNC(=O)Nc2ccc(OC(F)(F)F)cc2)c(=O)c1C	2.14%
CN(C)c1ccc(C(=O)Nc2ccn(CC(N)=O)n2)cn1	10.9%
COCc1c(Br)cccc1NC(=O)CC(F)(F)F	-6.57%
COc1ccc(-c2cc3nc(CCNC(=O)CN(C)C)nn3cn2)cc1	15%
O=C1NCCCN1Cc1nc(-c2ccc(N3CCCCC3)cc2)no1	3.5%

SMILES	Percent Effect
CCCc1cc(=O)[nH]c(-n2nc(-c3cccs3)cc2N)n1	-6.1%
CN(Cc1cc(Br)cn1C)C(=O)Cc1cccc(O)c1	-0.828%
c1ccc2oc(N3CCC(c4nncn4C4CC4)CC3)nc2c1	8.44%
COc1cc(CNC(=O)COC2CCCC2)ccc1O	3.23%
COC1CCCOC12CCN(C(=O)NCc1ccco1)CC2 (centres undefined)	13%
CN(C)c1nc(N)nc(CN2CCCC(c3ccccc3)CC2)n1 (centres undefined)	-3.69%
CSc1nccc(N2CCC(NCc3nc(C)cc(C)n3)CC2)n1	7.66%
COc1ccc2c(c1)OCC(CNC1CCc3nc(C)nn3C1)=C2 (centres undefined)	7.59%
O=C(NCc1ccco1)N1CCC(n2cc(-c3ccccn3)nn2)CC1	0.674%
CN(Cc1nc2ccccc2[nH]1)C(=O)CN(C)c1ccc(Cl)cn1	-0.551%
Cc1cn2c(n1)C(CNCc1cnn3ccccc13)CCC2 (centres undefined)	-1.25%
COc1cccc(-c2nc(CNCc3cccnc3)cs2)c1	-1.6%
CC(C)n1ccc(C(=O)OCC2CC(=O)N(Cc3ccccc3)C2)n1 (centres undefined)	7.89%
O=S(=O)(NCCCn1cncn1)c1ccc2c(c1)CCCC2	6.33%
COCC[C@]1(O)CCN(Cc2ccccn2)C[C@H]1C	5.38%
COc1ccc(C)nc1NC(=O)Cc1c(C)nn(C)c1C	2.12%
Cn1cc(CN2CCCC(O)C2)c(-c2ccccc2F)n1 (centres undefined)	5.23%
Cc1cnc(C(NC(=O)NCc2nc(C3CC3)no2)C2CC2)s1 (centres undefined)	0.145%
CCCn1cc(-c2cc(C(=O)N(C)C)c3ccc(OC)cc3n2)cn1	8.93%
